Source: PubChem BioAssay (National Center for Advancing Translational Sciences (NCATS))
In the library only some 5% were active in any assay of this set; here they are far more common.
TbPYK inhibitor = qHTS of Trypanosoma Brucei Inhibitors | TbPYK enzyme, Kinase-Glo Plus ATP luminescence, 45 min | Potency, µM (highest dose often 76.8 µM), actives largely listed as inhibitors | hit rate 0.12% among 410,000; note: nearly all actives have a fitted effect of over 50% in size
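ADP (130 uM final) triggers the TbPYK reaction after compound addition; incubation is 45 min at room temperature. Kinase-Glo Plus is then added and luminescence imaged. Normalized data are fitted to concentration-effect curves.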
LmPK inh = qHTS Assay for Inhibitors of Leishmania Mexicana Pyruvate Kinase (LmPK); Q27686; purified LmPK, Kinase-Glo ATP luminescence, 1 h; Potency, µM (highest dose often 57.5 µM), hits mostly inhibitors; hit rate 0.37% among 290,000; AID 1721, 2009
Target sequence (Q27686 whole entry, looked up): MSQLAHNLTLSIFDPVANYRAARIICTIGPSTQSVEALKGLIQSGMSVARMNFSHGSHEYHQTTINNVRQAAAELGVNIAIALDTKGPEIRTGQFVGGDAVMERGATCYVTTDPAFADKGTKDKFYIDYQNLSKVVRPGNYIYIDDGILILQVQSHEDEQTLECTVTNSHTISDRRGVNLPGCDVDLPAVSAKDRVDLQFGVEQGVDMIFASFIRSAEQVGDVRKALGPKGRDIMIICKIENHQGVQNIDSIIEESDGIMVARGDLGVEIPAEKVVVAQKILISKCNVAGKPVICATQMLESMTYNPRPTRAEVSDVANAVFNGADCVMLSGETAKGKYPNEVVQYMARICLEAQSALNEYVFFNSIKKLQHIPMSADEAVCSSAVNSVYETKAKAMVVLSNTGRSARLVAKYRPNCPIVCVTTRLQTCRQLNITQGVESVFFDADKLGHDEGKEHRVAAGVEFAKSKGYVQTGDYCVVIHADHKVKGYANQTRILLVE
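Pyruvate kinase activity monitored as ATP production (luciferase luminescence). Conditions: 0.1 nM enzyme, 0.5 mM PEP, 0.1 mM ADP, 1 h, RT; normalized against uninhibited and no-enzyme wells.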
Vaccinia Venus = qHTS for Stage-Specific Inhibitors of Vaccinia Orthopoxvirus: Venus Reporter Primary qHTS; Vaccinia virus Venus reporter expression, fluorescence; hit rate 0.46% among 330,000; AID 720580, 2013; Potency, µM (series often up to 36.5 µM), actives largely listed as inhibitors; calls by dose curve; tested in A549 cells; note: nearly all actives have a fitted effect of over 30% in size
VACV mCherry inh = qHTS for Stage-Specific Inhibitors of Vaccinia Orthopoxvirus: mCherry Reporter Primary qHTS; Vaccinia virus mCherry reporter infection, fluorescence; Potency, µM (top dose mostly 36.5 µM), hits mostly inhibitors; hit rate 0.63% among 310,000; calls by dose curve; tested in A549 cells; note: nearly all actives have a fitted effect of over 35% in size
HCMV inh = qHTS Assay for inhibitors of the human cytomegalovirus (HCMV) | HFF cells, HCMV-luciferase reporter, 72 h; active compounds read low | activity change, negative = inhibition, % at 57.5 µM | hit rate 4.5% among 410,000 | AID 1259415, 2018; in the data active = activity change below about -60%; inconclusive = no clear call, values can overlap the other calls; inactive = above about -39%
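Human foreskin fibroblasts infected with luciferase-reporter HCMV at MOI 1 PFU/cell, compounds at two doses. Luciferase measured 72 h post infection; normalized to buffer-only basal and Salinomycin (10uM) controls.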
Numbers stand for hits. Unless noted, calls come from the whole dose curve; as a rule, active = well fitted curve in the direction sought with a large enough effect; inconclusive = small, poorly fitted or top-dose-only effect, or another doubt; inactive = no such curve, though single readings can be large; an effect the other way counts as inactive or inconclusive.

For Cc1cccc(C(=O)NNC(=O)c2ccco2)c1O the results were TbPYK inhibitor inactive, Vaccinia Venus inactive, VACV mCherry inh inconclusive and HCMV inh inactive.
COc1ccc(NC(=O)c2ccc(CN3CCc4ccccc4C3)cc2)cc1OC was read as TbPYK inhibitor inactive, LmPK inh inactive and HCMV inh -64.
Cn1nc(C(=O)NCc2ccc(Cl)cc2)c2c1-c1ccccc1S(=O)(=O)C2 was read as TbPYK inhibitor inactive, LmPK inh inactive, Vaccinia Venus inactive, VACV mCherry inh inactive and HCMV inh -82.
For Cc1ccc(C2C(=O)N(C3CCCCCC3)CC(=O)N2CCC2=CCCCC2)cc1 (stereo not given) the results were TbPYK inhibitor inactive, Vaccinia Venus inactive, VACV mCherry inh inactive and HCMV inh -63.
Screening COc1ccc(C(=O)O)cc1S(=O)(=O)Nc1cc(C(F)(F)F)ccc1N1CCCCC1 returned TbPYK inhibitor inactive, Vaccinia Venus inactive, VACV mCherry inh inactive and HCMV inh inactive.
For CCOC(=O)N1CCN(C(=O)CN(c2cc(Cl)ccc2OC)S(=O)(=O)c2ccccc2)CC1 the results were TbPYK inhibitor inactive, LmPK inh inactive, Vaccinia Venus inactive, VACV mCherry inh inactive and HCMV inh -92.
Screening COc1cc(/C=C/c2cc[n+](C)cc2)ccc1OCC(=O)Nc1ccc(Cl)c(Cl)c1 returned TbPYK inhibitor inactive, LmPK inh inactive, Vaccinia Venus inactive, VACV mCherry inh inactive and HCMV inh -91.
For COc1ccc(C2CC(=O)c3cnc(NC(=O)c4ccco4)nc3C2)cc1 (stereo not given) the results were TbPYK inhibitor inactive, LmPK inh inactive, Vaccinia Venus inactive, VACV mCherry inh inactive and HCMV inh inactive.
`CCOC(=O)N(C)c1c(CC)nc2c(OCc3ccc(Cl)cc3)cccn12` gave TbPYK inhibitor inactive, Vaccinia Venus inactive, VACV mCherry inh inactive and HCMV inh -89.
CCOC(=O)[C@]12Cc3cc(C)ccc3[C@H]1N(Cc1ccccc1)C(=O)c1cc(F)c(F)cc12 was read as TbPYK inhibitor inactive, Vaccinia Venus inactive, VACV mCherry inh inactive and HCMV inh -109.
For O=C(Nc1ccc2oc(-c3ccncc3)nc2c1)c1ccccc1 the results were TbPYK inhibitor inactive, LmPK inh inactive, Vaccinia Venus inactive, VACV mCherry inh inactive and HCMV inh inconclusive.
Screening COc1ccc(CNC(=O)CSc2ncc3c(n2)-c2cc(Cl)ccc2N(C)S3(=O)=O)cc1 returned TbPYK inhibitor inactive, Vaccinia Venus inactive, VACV mCherry inh inactive and HCMV inh inactive.
Screening CCCCCCNC(=O)CCc1c(C)nc2nc(-c3cc(OC)cc(OC)c3)nn2c1C returned TbPYK inhibitor inactive, Vaccinia Venus inactive, VACV mCherry inh inactive and HCMV inh inactive.
For CCCn1ncc(CN2CCC(C(=O)Nc3cccc(-c4cccc(F)c4)c3)CC2)c1C the results were TbPYK inhibitor inactive, LmPK inh inactive, Vaccinia Venus inconclusive, VACV mCherry inh inconclusive and HCMV inh -65.3.
Screening COc1cc(/C=N/NC(N)=S)cc(Br)c1OCc1ccccc1F returned TbPYK inhibitor inactive, LmPK inh inactive, Vaccinia Venus 2.5µM, VACV mCherry inh inconclusive and HCMV inh inconclusive.
COc1ccc(-c2n(CC(=O)OC3CC(C)CCC3C(C)C)c3ccccc3[n+]2C)cc1 (stereo not given) was read as TbPYK inhibitor inactive, LmPK inh inconclusive, Vaccinia Venus inconclusive, VACV mCherry inh inconclusive and HCMV inh inactive.
`CCC(C)n1c(C)nc2c(c1=O)c1nc3ccccc3nc1n2CCC1=CCCCC1` (stereo not given) gave LmPK inh inactive and HCMV inh -88.
For CC(=O)c1ccc(NC(=O)c2ccc3c(=O)n4c(nc3c2)CCCCC4)cc1 the results were TbPYK inhibitor inactive, LmPK inh inactive and HCMV inh inactive.
For Cc1ccc(NC(=O)c2nc[nH]c2C(=O)N2CCc3ccccc3C2)cc1 the results were TbPYK inhibitor inactive, Vaccinia Venus inactive, VACV mCherry inh inactive and HCMV inh -75.
CCOC(=O)NC(=S)Nc1cccc(C)n1 was read as TbPYK inhibitor inactive, Vaccinia Venus inactive, VACV mCherry inh inactive and HCMV inh -63.
CCN(C(=O)COC(=O)c1ccc(O)cc1O)c1c(N)n(Cc2ccccc2)c(=O)[nH]c1=O was read as TbPYK inhibitor inactive and HCMV inh inactive.
Screening COCC(C)NC(=O)CCS(=O)(=O)c1nc(-c2ccc(OC)cc2)cc(C(F)(F)F)n1 (stereo not given) returned TbPYK inhibitor inactive, LmPK inh inactive, Vaccinia Venus inactive, VACV mCherry inh inactive and HCMV inh -104.
For Cn1ccc(NC(=O)CCl)n1 the results were TbPYK inhibitor inactive, LmPK inh inactive, Vaccinia Venus inconclusive, VACV mCherry inh inconclusive and HCMV inh -99.
Screening CCc1ccc(NC(=O)N(Cc2cn(CC)c3ccccc23)C2CCCCC2)cc1 returned TbPYK inhibitor inactive, Vaccinia Venus inactive, VACV mCherry inh inactive and HCMV inh -104.
CC(C)c1ccc(NC(=O)CSc2nc(=O)n(Cc3cccnc3)c3c2CCC3)cc1 was read as TbPYK inhibitor inactive, Vaccinia Venus inactive, VACV mCherry inh inactive and HCMV inh -107.1.
`CCCCN(C)CCNC(=O)c1cc(-c2ccc(Cl)s2)nc2ccccc12` gave TbPYK inhibitor inactive, Vaccinia Venus inactive, VACV mCherry inh inactive and HCMV inh -101.
Screening CC(=O)OCC1=C[C@@H]2OC(=O)C3=CO[C@@H](O[C@@H]4O[C@H](CO)[C@@H](O)[C@H](O)[C@H]4O)[C@H]1[C@@H]32 returned TbPYK inhibitor inactive, Vaccinia Venus inactive, VACV mCherry inh inactive and HCMV inh inactive.
For O[C@H]1[C@H]2[C@H](O)CCCN2C[C@H]1O the results were TbPYK inhibitor inactive.
C=CCn1cccc(C(=O)Nc2ccc(OCC)cc2)c1=O was read as TbPYK inhibitor inactive, LmPK inh inactive, Vaccinia Venus inactive, VACV mCherry inh inactive and HCMV inh -63.
For CC(C)c1c(C(=O)Nc2ccccc2)c(-c2ccccc2)c(-c2ccc(F)cc2)n1CC[C@@H](O)C[C@@H](O)CC(=O)O the results were TbPYK inhibitor inactive, Vaccinia Venus inactive, VACV mCherry inh inactive and HCMV inh -67.
Screening CCOc1ccc(NC(=O)N(C2CCCCCC2)C2CCN(C(C)=O)CC2)cc1 returned TbPYK inhibitor inactive, LmPK inh inactive, Vaccinia Venus inactive, VACV mCherry inh inactive and HCMV inh inactive.
COc1cc(C2=NOC(C(=O)NCc3ccc(F)cc3)C2)cc(OC)c1OC (stereo not given) was read as TbPYK inhibitor inactive, LmPK inh inactive and HCMV inh -84.
`Cc1nnsc1-c1nnc(SCC(=O)c2ccc(F)cc2)n1C1CC1` gave TbPYK inhibitor inactive, LmPK inh inactive, Vaccinia Venus inactive, VACV mCherry inh inactive and HCMV inh inactive.
`CC(C)Cn1c(N)c(C(=O)COC(=O)c2ccc(O)cc2)c(=O)n(C)c1=O` gave TbPYK inhibitor inactive, LmPK inh inactive, Vaccinia Venus inactive, VACV mCherry inh inactive and HCMV inh inactive.
For O=C(N/N=C/c1ccccc1)c1ccc(N2CCOCC2)c([N+](=O)[O-])c1 the results were TbPYK inhibitor inactive, LmPK inh inactive, Vaccinia Venus inactive, VACV mCherry inh inactive and HCMV inh inactive.
Screening CC1=C(c2ccc(C(C)C)cc2)S(=O)(=O)N=C1N1CCN(C(=O)c2ccco2)CC1 returned TbPYK inhibitor inactive, LmPK inh inactive, Vaccinia Venus inactive, VACV mCherry inh inactive and HCMV inh inactive.
